# Results as given in ChEMBL document CHEMBL1961873, “Compounds: GSK PKIS; Assays: Nanosyn kinase panel” (2012).
# Key:
# [1] = target: Protein kinase C gamma type (Homo sapiens) (UniProt P05129); conditions: at 1 µM;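 also: each value is an averaged percent inhibition of the enzyme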
# [2] = target: T1, Protein kinase C iota type (Homo sapiens) (UniProt P41743); conditions: at 0.1 µM
# T1 sequence (whole entry): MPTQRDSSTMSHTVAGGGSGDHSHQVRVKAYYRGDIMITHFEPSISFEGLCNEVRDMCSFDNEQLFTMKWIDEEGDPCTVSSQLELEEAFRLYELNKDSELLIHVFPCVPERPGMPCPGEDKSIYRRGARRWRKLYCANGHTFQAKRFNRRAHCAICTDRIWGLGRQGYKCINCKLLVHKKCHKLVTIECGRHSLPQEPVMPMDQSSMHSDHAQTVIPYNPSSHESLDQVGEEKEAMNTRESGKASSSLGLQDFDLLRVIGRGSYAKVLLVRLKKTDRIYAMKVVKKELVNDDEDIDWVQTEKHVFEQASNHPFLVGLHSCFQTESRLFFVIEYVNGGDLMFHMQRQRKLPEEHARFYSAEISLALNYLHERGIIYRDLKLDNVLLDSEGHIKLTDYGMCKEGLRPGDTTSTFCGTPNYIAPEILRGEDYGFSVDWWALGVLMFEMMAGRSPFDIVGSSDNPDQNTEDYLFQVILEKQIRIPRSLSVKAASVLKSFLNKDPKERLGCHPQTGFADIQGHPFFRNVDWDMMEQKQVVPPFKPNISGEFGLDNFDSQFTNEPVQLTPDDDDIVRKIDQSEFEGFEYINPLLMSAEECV
# [3] = target: T1, Protein kinase C iota type (Homo sapiens); conditions: at 1 µM
# [4] = target: Protein kinase C theta type (Homo sapiens) (UniProt Q04759); conditions: at 0.1 µM
# [5] = target: Protein kinase C theta type (Homo sapiens) (UniProt Q04759); conditions: at 1 µM
# [6] = target: Protein kinase C beta type (Homo sapiens) (UniProt P05771); conditions: at 0.1 µM
# [7] = target: Protein kinase C beta type (Homo sapiens) (UniProt P05771); conditions: at 1 µM
# [8] = target: T2, Serine/threonine-protein kinase D1 (Homo sapiens) (UniProt Q15139); conditions: at 0.1 µM
# T2 sequence (whole entry): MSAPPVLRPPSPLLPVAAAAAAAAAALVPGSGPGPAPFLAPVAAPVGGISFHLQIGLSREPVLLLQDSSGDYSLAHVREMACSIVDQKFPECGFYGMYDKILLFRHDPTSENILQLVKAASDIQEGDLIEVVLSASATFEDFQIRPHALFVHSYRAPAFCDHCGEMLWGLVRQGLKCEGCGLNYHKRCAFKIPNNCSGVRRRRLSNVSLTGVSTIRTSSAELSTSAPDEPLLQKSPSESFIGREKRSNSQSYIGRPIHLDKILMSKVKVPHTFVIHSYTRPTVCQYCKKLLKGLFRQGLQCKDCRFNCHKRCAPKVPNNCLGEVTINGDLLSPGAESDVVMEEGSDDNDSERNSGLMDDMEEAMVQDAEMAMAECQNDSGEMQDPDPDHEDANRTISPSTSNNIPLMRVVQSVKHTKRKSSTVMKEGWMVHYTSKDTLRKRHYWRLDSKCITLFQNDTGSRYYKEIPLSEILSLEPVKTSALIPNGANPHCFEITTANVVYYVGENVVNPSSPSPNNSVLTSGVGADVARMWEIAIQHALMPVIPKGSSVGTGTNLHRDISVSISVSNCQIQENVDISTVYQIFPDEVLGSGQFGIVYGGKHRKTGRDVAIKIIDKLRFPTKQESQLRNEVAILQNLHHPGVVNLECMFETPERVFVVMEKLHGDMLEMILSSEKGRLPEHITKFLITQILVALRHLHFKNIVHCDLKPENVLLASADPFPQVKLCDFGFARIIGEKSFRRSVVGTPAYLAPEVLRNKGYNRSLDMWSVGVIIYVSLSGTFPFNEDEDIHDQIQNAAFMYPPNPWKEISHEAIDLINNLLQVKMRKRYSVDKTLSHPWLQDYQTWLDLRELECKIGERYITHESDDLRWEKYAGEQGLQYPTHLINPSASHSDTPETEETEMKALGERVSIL
# [9] = target: T2, Serine/threonine-protein kinase D1 (Homo sapiens); conditions: at 1 µM
# [10] = target: T3, Serine/threonine-protein kinase D2 (Homo sapiens) (UniProt Q9BZL6); conditions: at 0.1 µM
# T3 sequence (whole entry): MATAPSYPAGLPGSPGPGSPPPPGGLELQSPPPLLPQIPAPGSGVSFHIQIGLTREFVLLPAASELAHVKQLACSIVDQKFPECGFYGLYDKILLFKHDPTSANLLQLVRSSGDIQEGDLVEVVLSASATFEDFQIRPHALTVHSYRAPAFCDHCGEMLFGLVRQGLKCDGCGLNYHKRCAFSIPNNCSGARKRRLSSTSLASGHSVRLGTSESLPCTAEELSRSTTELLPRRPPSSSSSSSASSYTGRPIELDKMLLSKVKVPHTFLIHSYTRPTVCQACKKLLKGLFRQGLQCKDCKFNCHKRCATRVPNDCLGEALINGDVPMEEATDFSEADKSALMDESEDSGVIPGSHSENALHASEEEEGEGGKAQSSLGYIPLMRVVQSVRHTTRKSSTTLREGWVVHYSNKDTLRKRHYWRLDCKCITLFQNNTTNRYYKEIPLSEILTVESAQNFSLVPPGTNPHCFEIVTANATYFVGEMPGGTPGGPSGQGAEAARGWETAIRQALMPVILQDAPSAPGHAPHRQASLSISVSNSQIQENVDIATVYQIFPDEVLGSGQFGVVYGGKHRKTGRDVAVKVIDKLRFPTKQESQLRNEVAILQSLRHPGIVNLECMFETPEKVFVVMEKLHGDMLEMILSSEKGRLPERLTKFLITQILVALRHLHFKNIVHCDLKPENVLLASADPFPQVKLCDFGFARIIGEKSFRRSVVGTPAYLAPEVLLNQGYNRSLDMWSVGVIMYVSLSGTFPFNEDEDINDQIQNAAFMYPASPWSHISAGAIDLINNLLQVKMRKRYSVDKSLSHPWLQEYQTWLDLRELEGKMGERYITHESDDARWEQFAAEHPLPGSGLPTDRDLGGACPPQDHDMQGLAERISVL
# [11] = target: T3, Serine/threonine-protein kinase D2 (Homo sapiens); conditions: at 1 µM
# [12] = target: T4, Serine/threonine-protein kinase D3 (Homo sapiens) (UniProt O94806); conditions: at 0.1 µM
# T4 sequence (whole entry): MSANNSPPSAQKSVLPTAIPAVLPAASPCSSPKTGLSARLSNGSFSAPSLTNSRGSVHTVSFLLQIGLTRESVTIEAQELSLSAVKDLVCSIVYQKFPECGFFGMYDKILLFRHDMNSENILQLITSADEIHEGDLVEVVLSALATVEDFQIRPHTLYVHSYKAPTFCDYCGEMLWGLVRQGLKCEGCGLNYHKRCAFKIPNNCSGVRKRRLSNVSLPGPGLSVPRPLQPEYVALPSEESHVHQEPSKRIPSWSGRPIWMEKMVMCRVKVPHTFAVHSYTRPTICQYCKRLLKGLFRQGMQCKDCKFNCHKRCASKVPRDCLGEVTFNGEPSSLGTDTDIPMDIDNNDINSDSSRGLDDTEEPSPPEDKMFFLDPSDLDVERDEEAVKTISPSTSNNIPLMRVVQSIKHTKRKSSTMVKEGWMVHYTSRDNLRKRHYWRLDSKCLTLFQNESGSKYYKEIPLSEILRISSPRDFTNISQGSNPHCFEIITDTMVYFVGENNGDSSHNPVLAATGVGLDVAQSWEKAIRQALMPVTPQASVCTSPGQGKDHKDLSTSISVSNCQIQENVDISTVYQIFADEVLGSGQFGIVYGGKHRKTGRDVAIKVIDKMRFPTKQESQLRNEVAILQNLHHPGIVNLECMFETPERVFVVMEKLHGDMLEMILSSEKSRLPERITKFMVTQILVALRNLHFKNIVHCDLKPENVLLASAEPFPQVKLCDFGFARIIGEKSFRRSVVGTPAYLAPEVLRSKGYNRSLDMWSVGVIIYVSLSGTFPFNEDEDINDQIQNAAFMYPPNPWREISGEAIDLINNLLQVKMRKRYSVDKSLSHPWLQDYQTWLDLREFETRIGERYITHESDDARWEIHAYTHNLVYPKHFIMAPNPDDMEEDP
# [13] = target: T4, Serine/threonine-protein kinase D3 (Homo sapiens); conditions: at 1 µM
# [14] = target: T5, cGMP-dependent protein kinase 1 (Homo sapiens) (UniProt Q13976); conditions: at 0.1 µM
# T5 sequence (whole entry): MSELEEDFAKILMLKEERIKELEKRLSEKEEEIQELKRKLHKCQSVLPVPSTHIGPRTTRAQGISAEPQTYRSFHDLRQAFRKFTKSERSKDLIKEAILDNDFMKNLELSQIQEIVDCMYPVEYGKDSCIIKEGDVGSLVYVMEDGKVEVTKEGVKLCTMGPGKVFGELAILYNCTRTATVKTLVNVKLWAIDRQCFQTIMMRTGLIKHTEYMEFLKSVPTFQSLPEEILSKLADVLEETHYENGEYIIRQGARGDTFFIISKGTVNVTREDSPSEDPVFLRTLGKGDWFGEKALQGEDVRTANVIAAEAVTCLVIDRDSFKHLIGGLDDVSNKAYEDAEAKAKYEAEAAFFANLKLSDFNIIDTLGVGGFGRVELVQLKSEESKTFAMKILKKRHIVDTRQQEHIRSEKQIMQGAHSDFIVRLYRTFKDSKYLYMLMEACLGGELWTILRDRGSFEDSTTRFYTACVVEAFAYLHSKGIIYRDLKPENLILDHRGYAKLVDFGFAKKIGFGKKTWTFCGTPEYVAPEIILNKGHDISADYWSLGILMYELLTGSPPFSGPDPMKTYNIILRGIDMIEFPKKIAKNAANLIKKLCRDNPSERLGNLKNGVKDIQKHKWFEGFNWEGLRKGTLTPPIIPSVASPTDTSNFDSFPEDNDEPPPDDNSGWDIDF
# [15] = target: T5, cGMP-dependent protein kinase 1 (Homo sapiens); conditions: at 1 µM
# [16] = target: T6, cGMP-dependent protein kinase 2 (Homo sapiens) (UniProt Q13237); conditions: at 0.1 µM
# T6 sequence (whole entry): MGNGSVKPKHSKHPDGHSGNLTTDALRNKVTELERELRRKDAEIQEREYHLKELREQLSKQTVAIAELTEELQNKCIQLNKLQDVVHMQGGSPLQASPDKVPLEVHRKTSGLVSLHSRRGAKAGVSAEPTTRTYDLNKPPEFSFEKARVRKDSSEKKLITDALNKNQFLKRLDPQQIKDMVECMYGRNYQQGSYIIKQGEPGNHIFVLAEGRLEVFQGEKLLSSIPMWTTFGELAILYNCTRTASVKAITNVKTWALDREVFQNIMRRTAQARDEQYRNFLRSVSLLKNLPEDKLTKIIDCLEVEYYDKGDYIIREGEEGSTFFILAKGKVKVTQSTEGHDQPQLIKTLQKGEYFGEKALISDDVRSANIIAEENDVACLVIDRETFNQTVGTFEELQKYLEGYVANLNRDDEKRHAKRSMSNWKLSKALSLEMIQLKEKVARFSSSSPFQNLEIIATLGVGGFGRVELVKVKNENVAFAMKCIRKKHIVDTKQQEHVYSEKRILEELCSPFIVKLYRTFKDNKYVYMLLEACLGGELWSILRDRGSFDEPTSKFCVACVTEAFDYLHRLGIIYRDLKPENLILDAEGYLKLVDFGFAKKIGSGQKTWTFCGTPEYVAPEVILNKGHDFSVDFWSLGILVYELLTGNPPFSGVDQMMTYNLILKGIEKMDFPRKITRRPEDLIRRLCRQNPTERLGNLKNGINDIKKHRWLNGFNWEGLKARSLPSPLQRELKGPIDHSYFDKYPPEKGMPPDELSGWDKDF
# [17] = target: T6, cGMP-dependent protein kinase 2 (Homo sapiens); conditions: at 1 µM
# [18] = target: T7, cAMP-dependent protein kinase catalytic subunit PRKX (Homo sapiens) (UniProt P51817); conditions: at 0.1 µM
# T7 sequence (whole entry): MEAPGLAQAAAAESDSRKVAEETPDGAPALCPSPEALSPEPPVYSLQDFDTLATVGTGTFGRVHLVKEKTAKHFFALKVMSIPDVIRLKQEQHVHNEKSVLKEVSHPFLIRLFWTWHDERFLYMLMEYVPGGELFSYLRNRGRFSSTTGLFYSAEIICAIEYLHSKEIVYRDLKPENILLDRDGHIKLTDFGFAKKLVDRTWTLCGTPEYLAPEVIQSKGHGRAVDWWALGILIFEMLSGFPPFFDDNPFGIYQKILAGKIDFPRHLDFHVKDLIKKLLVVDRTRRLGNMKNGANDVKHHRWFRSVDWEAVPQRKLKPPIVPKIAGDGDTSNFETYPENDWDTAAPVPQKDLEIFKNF
# [19] = target: T7, cAMP-dependent protein kinase catalytic subunit PRKX (Homo sapiens); conditions: at 1 µM
# [20] = target: Rho-associated protein kinase 1 (Homo sapiens) (UniProt Q13464); conditions: at 0.1 µM;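 also: values are mean percent inhibition of ROCK1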
# Rho-associated protein kinase 1 (Homo sapiens), sequence (Q13464 2-1354 limits assumed): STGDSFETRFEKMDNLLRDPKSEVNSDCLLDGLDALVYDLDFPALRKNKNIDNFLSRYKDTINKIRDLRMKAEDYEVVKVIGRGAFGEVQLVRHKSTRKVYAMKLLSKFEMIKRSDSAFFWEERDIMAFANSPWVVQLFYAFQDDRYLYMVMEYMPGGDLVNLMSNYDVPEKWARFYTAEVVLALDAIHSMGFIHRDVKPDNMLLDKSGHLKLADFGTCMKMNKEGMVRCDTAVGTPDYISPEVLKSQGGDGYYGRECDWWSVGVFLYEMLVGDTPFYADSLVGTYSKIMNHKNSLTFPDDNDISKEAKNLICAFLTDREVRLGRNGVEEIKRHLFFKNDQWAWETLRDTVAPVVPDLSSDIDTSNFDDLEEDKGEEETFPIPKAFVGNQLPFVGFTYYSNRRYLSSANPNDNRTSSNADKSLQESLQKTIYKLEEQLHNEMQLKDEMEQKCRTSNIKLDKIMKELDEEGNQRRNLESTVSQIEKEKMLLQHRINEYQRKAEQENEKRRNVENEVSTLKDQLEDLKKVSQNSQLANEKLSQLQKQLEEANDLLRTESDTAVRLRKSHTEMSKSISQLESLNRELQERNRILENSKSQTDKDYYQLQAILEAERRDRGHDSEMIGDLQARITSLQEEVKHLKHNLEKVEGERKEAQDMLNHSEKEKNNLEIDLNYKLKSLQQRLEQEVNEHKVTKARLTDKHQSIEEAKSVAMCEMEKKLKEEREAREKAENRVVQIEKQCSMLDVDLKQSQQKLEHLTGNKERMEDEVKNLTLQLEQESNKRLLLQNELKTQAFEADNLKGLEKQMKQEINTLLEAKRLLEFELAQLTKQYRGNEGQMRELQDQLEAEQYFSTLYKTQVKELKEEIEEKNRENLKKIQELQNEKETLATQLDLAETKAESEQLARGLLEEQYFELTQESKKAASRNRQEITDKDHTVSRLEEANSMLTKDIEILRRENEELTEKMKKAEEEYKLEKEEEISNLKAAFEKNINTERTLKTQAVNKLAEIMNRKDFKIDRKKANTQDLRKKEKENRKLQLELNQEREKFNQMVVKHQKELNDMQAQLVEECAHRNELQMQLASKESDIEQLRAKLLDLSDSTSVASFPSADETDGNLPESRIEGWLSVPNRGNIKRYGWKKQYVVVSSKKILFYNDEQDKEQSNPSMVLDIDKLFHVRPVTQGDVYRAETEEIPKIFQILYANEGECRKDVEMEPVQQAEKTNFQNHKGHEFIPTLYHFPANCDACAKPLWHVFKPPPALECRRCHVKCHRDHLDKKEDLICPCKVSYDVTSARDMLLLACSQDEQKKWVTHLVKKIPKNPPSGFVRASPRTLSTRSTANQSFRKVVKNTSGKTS
# Protein kinase C theta type (Homo sapiens), sequence (Q04759 whole entry, looked up): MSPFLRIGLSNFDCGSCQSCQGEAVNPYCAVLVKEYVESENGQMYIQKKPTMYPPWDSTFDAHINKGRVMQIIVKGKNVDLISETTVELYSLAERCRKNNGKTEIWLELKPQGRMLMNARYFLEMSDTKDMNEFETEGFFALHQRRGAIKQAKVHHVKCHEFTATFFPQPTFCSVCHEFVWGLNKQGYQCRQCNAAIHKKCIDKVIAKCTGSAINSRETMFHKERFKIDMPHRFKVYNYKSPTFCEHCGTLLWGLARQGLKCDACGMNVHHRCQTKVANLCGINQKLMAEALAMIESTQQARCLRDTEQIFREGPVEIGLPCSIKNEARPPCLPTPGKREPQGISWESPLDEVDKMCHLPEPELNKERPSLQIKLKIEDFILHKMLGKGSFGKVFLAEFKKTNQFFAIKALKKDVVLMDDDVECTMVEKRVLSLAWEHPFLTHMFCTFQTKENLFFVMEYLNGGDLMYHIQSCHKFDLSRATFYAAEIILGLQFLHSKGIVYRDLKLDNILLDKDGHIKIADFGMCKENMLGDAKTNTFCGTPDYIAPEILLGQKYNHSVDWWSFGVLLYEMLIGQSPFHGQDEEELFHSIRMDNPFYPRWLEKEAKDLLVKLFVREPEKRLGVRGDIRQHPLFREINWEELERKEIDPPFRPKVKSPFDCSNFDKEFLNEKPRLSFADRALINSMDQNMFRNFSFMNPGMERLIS
# Protein kinase C beta type (Homo sapiens), sequence (P05771 2-671 limits assumed): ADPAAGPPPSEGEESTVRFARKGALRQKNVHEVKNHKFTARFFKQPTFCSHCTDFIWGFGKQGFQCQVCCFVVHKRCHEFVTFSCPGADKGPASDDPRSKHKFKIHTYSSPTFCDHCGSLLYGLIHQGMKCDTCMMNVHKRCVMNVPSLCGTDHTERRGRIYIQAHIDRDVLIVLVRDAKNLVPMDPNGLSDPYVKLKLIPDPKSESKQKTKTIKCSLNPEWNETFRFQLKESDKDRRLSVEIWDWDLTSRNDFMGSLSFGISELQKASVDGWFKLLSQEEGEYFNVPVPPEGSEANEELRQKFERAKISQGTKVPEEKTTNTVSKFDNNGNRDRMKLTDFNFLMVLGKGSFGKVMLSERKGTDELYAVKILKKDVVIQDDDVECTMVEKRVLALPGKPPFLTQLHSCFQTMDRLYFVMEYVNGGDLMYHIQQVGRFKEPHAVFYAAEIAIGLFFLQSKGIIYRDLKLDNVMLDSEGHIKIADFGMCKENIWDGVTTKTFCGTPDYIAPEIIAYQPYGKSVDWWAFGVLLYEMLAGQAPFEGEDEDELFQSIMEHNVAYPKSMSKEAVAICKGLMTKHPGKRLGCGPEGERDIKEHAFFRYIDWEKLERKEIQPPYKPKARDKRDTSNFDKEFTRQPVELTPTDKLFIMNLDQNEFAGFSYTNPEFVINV
Compound,inhibition [1],inhibition [2],inhibition [3],inhibition [4],inhibition [5],inhibition [6],inhibition [7],inhibition [8],inhibition [9],inhibition [10],inhibition [11],inhibition [12],inhibition [13],inhibition [14],inhibition [15],inhibition [16],inhibition [17],inhibition [18],inhibition [19],inhibition [20]
CCCN1CCCC(c2ccc(Nc3nc(Nc4cc(F)ccc4C(N)=O)c4cc[nH]c4n3)c(OC)c2)C1 (stereo not given),22%,0.84%,2.93%,1.64%,4.89%,1.85%,5.27%,32.2%,79.5%,25.9%,81.1%,19.6%,72.7%,7.1%,32.9%,4.78%,26.3%,0.44%,0.52%,22.5%
[O-][S+]1CCN(Cc2ccc(-c3ccc4ncnc(Nc5ccc(OCc6ccccc6)c(Cl)c5)c4c3)o2)CC1,3.28%,1.72%,1.88%,1.06%,1.03%,0.97%,2.88%,1.74%,2.75%,1.16%,1.77%,1.61%,2.2%,1.79%,0.53%,0.97%,2.95%,1.3%,1.17%,0.9%
c1ccc(Cc2nc3ccc(Nc4ncnc5ccccc45)cc3[nH]2)cc1,2.9%,0.63%,0.68%,1.76%,2.47%,0.1%,0.12%,2.88%,6.43%,2.49%,4.57%,3.17%,5.52%,1.14%,4.46%,1.61%,6.41%,0.98%,1.89%,0.25%
COc1cc(/C=N/Nc2ncnc3c2cnn3C(C)C)ccc1O,5.96%,1.94%,1.52%,1.33%,4.03%,1.47%,4.67%,1.79%,1.16%,1.45%,1.41%,1.37%,1.6%,3.26%,3.14%,0.71%,2.16%,0.57%,0.81%,0.31%
